CRFBP-R2 block = antagonists of CRF-BP/CRF-R2 complex, primary screen, cell-based, HEK293, calcium dye fluorescence, uHTS; CRF-induced calcium fluorescence; actives 0.59% (n = 350,000); inhibition, % at 11.8 µM;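 active = inhibition of the ligand-induced calcium signal above about 50% at the single tested concentration, limit read from the data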
FAS-TE inh = FAS thioesterase domain inhibitors, primary screen, biochemical, fluorescence intensity, uHTS; Fatty acid synthase (Homo sapiens), P49327; recombinant FAS-TE, OMFH fluorogenic substrate, fluorescence endpoint; inhibition, % at 15 µM; actives 0.67% (n = 360,000);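 active = compounds whose normalised, plate-corrected inhibition of enzyme fluorescence in the single-dose primary screen is 50% or more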;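 also: 0% = DMSO with enzyme and 100% = substrate without enzyme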
NadD inh = inhibitors of S. aureus NadD, primary screen, biochemical, colorimetric, uHTS. Nicotinate-nucleotide adenylyltransferase NadD (Staphylococcus aureus N315). inhibition, % at 20 µM. actives 0.78% (n = 360,000). AID 602399, 2012. purified NadD enzyme, colorimetric absorbance read-out; in the data active = inhibition above about 26%
Myeloid diff 2 = induction of myeloid progenitor differentiation, primary screen, cell-based, flow cytometry, MLPCN library | ER-HoxA9 myeloid progenitors, lysozyme-GFP differentiation | calls only at 10 µM | actives 1% (n = 360,000) | AID 624256, 2012;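 active = normalized GFP-positive differentiation at or above the plate's own cutoff, the solvent-only control mean plus 3 SD; inconclusive = no clear call, values can overlap the other calls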;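 also: cells exposed to compound for four days before flow analysis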
CendR NRP1 mod = modulators of CendR peptide binding to NRP-1, primary screen, biochemical, fluorescence polarization, uHTS. Neuropilin-1 (Homo sapiens), O14786. FAM-RPARPAR peptide binding to NRP-1. inhibition, % at 25 µM. actives 0.85% (n = 360,000). AID 602438, 2012;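 active = inhibition or corrected inhibition above about 18%, plus a signal ratio from 0.5 to 1.5, limit read from the data, passing the limit was not always enough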
* = called active by the depositor; i = inactive; ? = inconclusive; · = not tested or not shown; + = active, no number. An excerpt weighted towards active compounds, which were near 3.6% of everything screened.

SMILES	CRFBP-R2 block	FAS-TE inh	NadD inh	Myeloid diff 2	CendR NRP1 mod
C=C(C)Cn1c(SCC(=O)O)nnc1-c1ccc(C(C)(C)C)cc1	3	-3	5	i	2
C/C(=N\NC(=O)C1CCCC1)c1ccc(C(C)C)cc1	-10	7	-9	i	27*
CCN(CC)S(=O)(=O)c1ccc2oc(C(=O)N3CCc4ccccc4C3)c(C)c2c1	-12	38	2	i	-1
COC(=O)c1cccc(NC(=O)CC2C(=O)NCCN2C(=O)Nc2cc(C)cc(C)c2)c1 (stereo not drawn)	-7	0	-4	i	2
COc1ccc(Br)cc1CN(C)CC(=O)NCc1ccc(F)cc1	-6	7	-4	+	4
COc1cc(/C=C/c2ccc3cccc([N+](=O)[O-])c3n2)ccc1OCC#N	1	53*	11	i	-6
Cc1ccc(S(=O)(=O)/N=C(/Nc2ccc([N+](=O)[O-])cc2[N+](=O)[O-])c2ccccc2)cc1	67*	22	3	i	5
O=C(C1CCCN(S(=O)(=O)c2cccc3cccnc23)C1)N1CCN(c2ccc(F)cc2)CC1 (stereo not drawn)	79*	2	-6	i	6
O=C(NCc1n[nH]c(=S)n1-c1cccc(C(F)(F)F)c1)c1ccco1	10	-7	1	i	3
CCCNC(=O)C1(C)CCN(C(=O)c2cc(C(C)(C)C)nn2C)C1 (stereo not drawn)	·	-5	1	i	-6
Cc1noc(/C=C/N(C)C)c1S(=O)(=O)N1CCCC(C(=O)Nc2ccccc2F)C1 (stereo not drawn)	-10	-1	-3	+	10
CCOc1ccccc1Nc1ccnc2cc(Cl)ccc12	59*	13	-7	i	11
COC(=O)C1CCN(C(=O)COC(=O)C2CCN(S(=O)(=O)c3ccc(C)c(C)c3)CC2)CC1	8	-2	-6	i	3
COc1cccc(/C=N/Nc2nc(Nc3ccc([N+](=O)[O-])cc3)nc(N3CCCC3)n2)c1O	-43	18	35*	?	10
c1ccc2c3n(nc2c1)CCCO3	-3	-16	-5	i	32*
Cc1ccc(S(=O)(=O)N(CCC(=O)NCc2ccc(S(N)(=O)=O)cc2)c2ccccc2)cc1	11	-4	0	i	11
CN(C)S(=O)(=O)c1ccc(C(=O)Nc2ccccc2OC(F)(F)C(F)F)cc1	-30	7	0	+	7
COc1ccc2c(c1)-c1nc(/N=C/c3c(O)ccc4ccccc34)sc1CC2	10	-4	-2	i	-22
Cc1ccc(NC(=O)c2cccc(Cl)c2)nc1	-12	-3	0	i	25*
O=[N+]([O-])c1ccc(-n2nnnc2CN2CCCCC2)cc1	33	-2	-3	i	24*
COc1ccc(NC(=O)c2c(-c3c(Cl)cccc3Cl)noc2C)c(OC)c1	3	21	-5	i	26*
CCOC(=O)C1CCN(c2ncnc3c2nnn3Cc2ccccc2Cl)CC1	59*	4	-3	i	-15
Cc1ccc(CNC(=O)Cn2ccc(NC(=O)OCc3ccccc3)nc2=O)o1	2	-9	-4	i	7
COc1ccc(C(=O)ON=C2CCN(c3ccc([N+](=O)[O-])cc3)CC2)cc1	21	22	-5	i	-9
Nn1c(SCC(=O)Nc2ccc3c(c2)OCCO3)nnc1-c1ccccn1	-5	-13	2	i	-8
SMILES	CRFBP-R2 block	FAS-TE inh	NadD inh	Myeloid diff 2	CendR NRP1 mod
Cn1c(C(=O)NCCN2CCOCC2)cc2c(=O)n3ccccc3nc21	2	-5	5	i	8
COc1ccc(-c2nnc(Nc3ccc(S(=O)(=O)Nc4nccs4)cc3)c3ccccc23)cc1	61*	-2	12	i	-17
O=C(NC(c1ccccc1)c1ccsc1)C1CCN(Cc2ccc(Oc3ccccc3)cc2)CC1 (stereo not drawn)	·	14	-2	i	-2
O=C(CCCN1C(=O)/C(=C/c2ccccc2Cl)SC1=S)NNC(=O)c1ccccc1	-24	37	0	i	-22
CCOc1ccc(C(=O)Nc2cc(-c3nc4ccccc4[nH]3)ccc2C)cc1[N+](=O)[O-]	12	15	12	i	-3
C[C@@H]1CN([C@H](C)CO)C(=O)CCCn2nncc2CO[C@@H]1CN(C)C(=O)CCC(F)(F)F	-5	-5	3	i	27*
CCN=c1scc(C)n1/N=C/c1cc(Br)c(O)c(OC)c1	-3	10	35*	i	-9
CC1(C(=O)OCC(=O)NC(=O)c2ccccc2)CC1(Cl)Cl (stereo not drawn)	-29	3	-6	i	1
COC(=O)c1cc2ccccc2c(-c2c(OC)c(C(=O)OC)cc3ccccc23)c1OC	4	17	-7	+	0
CC1(C)Cc2c(sc(/N=C/N3CCCC3)c2C#N)C(C)(C)N1	62*	-3	-2	i	14
COCCNc1nc2c(S(=O)(=O)c3cc(C)ccc3C)nnn2c2ccccc12	50*	5	4	i	1
O=C(CSc1nc2ccccc2n1Cc1ccccc1Cl)N/N=C/c1ccccc1C(=O)O	-26	4	9	i	40*
COc1ccccc1N(C)c1cc2c(c3c1ccn3C)C1CCC2O1 (stereo not drawn)	·	15	3	i	-7
Cc1ccc(S(=O)(=O)N2c3ccccc3OCC2c2ccccc2)cc1 (stereo not drawn)	50*	23	0	i	-4
CCCCNC(=O)C(NC(=O)c1ccc(C)cc1)C(=O)c1ccccc1 (stereo not drawn)	·	·	·	i	16
Nc1cccn2c(-c3ccc(Cl)c(Cl)c3)cnc12	7	38	24	+	-71
COc1ccccc1N(C(=O)CNC(=O)c1ccco1)C(C(=O)NC1CCCC1)c1ccco1 (stereo not drawn)	-5	-3	-15	i	18*
C/C(=N\Nc1cc(C)nc(-c2ccccc2)n1)c1cccc([N+](=O)[O-])c1	119*	19	-11	i	-11
NC(=O)c1sc2nc3c(c(-c4ccco4)c2c1N)CCC3	-17	0	8	i	-12
CCOCCCNc1nc2c(C)cccn2c(=O)c1/C=C1\SC(=S)N(CC(C)C)C1=O	-358	-168	-1	+	-114
CCc1ccccc1NC(=O)Cn1nnc(-c2cccs2)n1	-13	-5	-8	i	11
CN=C1NC(C)(C)C2CCC(C)(CC2)S1	-15	-10	-3	+	0

High-throughput results: PubChem, several laboratories
